The structures appear in SMILES notation. Values without a mark were called inactive. Active and inactive are the calls of the source.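 The calls were made as follows, unless noted: active = viability loss from added drug above about 55%, and viability with drug at most 40%, in both replicates (limit read from the data, passing the limit was not always enough); inconclusive = both conditions met in only one replicate; inactive = neither replicate meets both conditions.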

A short description of one assay: H69AR cell proliferation blockers – human, duplicate replicates, primary screen (AID 580;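 active = viability at or under a set limit in both replicates, limit being median viability minus 3 SD, cut at about 48% in these data, passing the limit was not always enough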;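 also: 100% = mean luminescence of untreated wells and 0% = no signal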). The note with it: H69AR lung tumor cells viability, ATP luminescence, 72 h; at 10 µM; stronger effect = lower value.
A word on the viability: it is a read-out of living cells in per cent, often relative to untreated cells. Consider `CCC1CCCCN1c1nc(-c2ccncc2)nc2ccccc12` (stereo not given), for which the viability was 14.5% (active).

Take `Cc1nc(NC(=O)c2ccccc2)sc1-c1csc(NCc2ccco2)n1`: the viability is 20.2% (active).

As to `COc1ccc(OCCN2C(=O)NC(C)(c3ccc(C)cc3)C2=O)cc1` (stereo not given), the viability was 91.1%.

Take `Cc1cc(S(=O)(=O)N2CCN(c3ncccn3)CC2)ccc1-n1cnnn1`: the viability was 97.1%.

On to `O=C(NCC(=O)N(c1cccnc1)C(C(=O)NC1CCCCC1)c1cccnc1)c1ccco1` (stereo not given), for which the viability is 109%.

For `CCOC(=O)Nc1nnc(-c2ccccc2OC)s1`, the viability was 93.9%.

Regarding `CCc1nnc(SCc2cn3c(C)cc(C)nc3n2)n1N`, the viability is 108%.

As to `CCOc1cc(/C=N/n2cnnc2)cc(Br)c1O`, the viability is 83.3%.

Regarding `COc1ccc(Nc2nc(Nc3ccc(OC)cc3)nc(-n3[nH]c(=O)c(C)c3C)n2)cc1`, the viability was 12.1% (active).

For `CC(O)c1cc2c(cc1NC(=O)c1cnn3c1NC(c1ccco1)CC3C(F)(F)F)OCO2` (stereo not given), the viability was 86.3%.

On to `CC(C)n1nc(C(=O)Nc2nc3ccc(S(C)(=O)=O)cc3s2)c2ccccc2c1=O`, for which the viability was 67.8%.

On to `CC(CC(=O)NCc1ccccc1)C1CCCO1` (stereo not given), for which the viability is 93.4%.

`CCCCn1cnc2c(c1=O)c1nc3ccccc3nc1n2Cc1ccc2c(c1)OCO2`: the viability was 68.9%.

In the case of `COc1ccc(-n2nnnc2SCC(=O)c2ccc(O)c(O)c2)cc1`, the viability is 34.7% (active).

With `CCN(CC)CCn1c(OC)cc(=O)[nH]c1=O`, the viability was 101%.

Take `O=C(c1ccco1)N1CCN(c2nc(C(F)(F)F)nc3c2nnn3Cc2ccccc2)CC1`: the viability is 73.3%.

Consider `O=C(O)c1ccc(NC(=O)c2cccs2)cc1`, for which the viability was 92.5%.

For `NS(=O)(=O)c1cc2c(cc1C(F)(F)F)NCNS2(=O)=O`, the viability was 109%.

With `Cc1ccc(CCNC(=O)C2CCC(=O)N2C2CCCC2)cc1` (stereo not given), the viability is 94.9%.

In the case of `COc1cccc(NS(=O)(=O)c2ccc3[nH]cc(C(=O)NC4CC4)c(=O)c3c2)c1`, the viability is 70.1%.

Consider `CCn1cc(C(=O)O)c(=O)c2ccc(C)nc21`, for which the viability was 101%.

Take `Cc1nc2ccc(S(=O)(=O)NCC(=O)N3CCc4ccccc4C3)cc2s1`: the viability is 93.5%.

Consider `c1coc(CN2CN=C(Nc3nc4ccccc4s3)NC2)c1`, for which the viability is 96.4%.

Take `COc1cc(NS(=O)(=O)c2ccc(N)cc2)nc(OC)n1`: the viability was 100%.

As to `Cc1ccc2nc3c(cc(C(=O)NCC4CCCO4)n3C)c(=O)n2c1` (stereo not given), the viability was 94.9%.

Turning to `COc1ccc2c(c1)c(CC(=O)OCC(=O)O)c(C)n2C(=O)c1ccc(Cl)cc1`, the viability was 96.2%.

With `CCCn1cnc2c(cnn2-c2ccc(F)cc2)c1=O`, the viability is 98.8%.

As for `CCN(CCO)C(=O)CC(c1ccccc1)c1cc(Br)ccc1O` (stereo not given), the viability is 93.8%.

For the compound `COc1cc2c(cc1OC)C(/C(C#N)=N\O)=NC(C)(C)C2`, the viability was 100%.

On to `O=C(O)COc1cccc(NC(=O)C2CCCO2)c1` (stereo not given), for which the viability was 93.3%.

Regarding `CN1CCN(C(=O)c2ccc3c(=O)n(CCc4ccccc4)c(=S)[nH]c3c2)CC1`, the viability was 81.6%.

As to `CN(CCNC(=O)c1ccc(N2CCCC2=O)cc1)CCc1ccccc1`, the viability is 101%.

Take `COc1cccc(OCC(=O)Nc2ccccc2C(N)=O)c1`: the viability was 97%.

Take `CN1CC=C2C(C#N)=C(N)C(C#N)(C#N)C(c3cccc(Cl)c3Cl)C2C1` (stereo not given): the viability is 61.1%.

Consider `Cn1c(C(=O)OC(C(=O)NC2CCCC2)c2cccnc2)cc2sccc21` (stereo not given), for which the viability was 89.1%.

On to `Cc1ccc(NC(=O)COC(=O)c2ccn(C)n2)cc1`, for which the viability was 87.2%.

With `FC(F)(F)c1ccc(Sc2nnc(-c3cccs3)n2CC2CCCO2)nc1` (stereo not given), the viability was 94.5%.

For the compound `COc1ccc(-n2c(SCC(=O)N3CCCCC3C)nnc2-c2cccnc2)cc1` (stereo not given), the viability is 102%.

Regarding `CCOC(=O)c1ccc(N(CC(=O)NC2CCCC2)C(=O)CNC(=O)c2ccco2)cc1`, the viability was 93.9%.

Turning to `COC(=O)c1ccccc1NC(=O)C1CCN(S(=O)(=O)c2cc(C)ccc2OC)CC1`, the viability was 79.1%.

A short description of a further assay: MRP1 drug-resistance reversers in H69AR cells – cell-based, doxorubicin co-treatment, pilot screen (AID 601). The conditions noted are these: H69AR cells + 2 uM doxorubicin, CellTiter-Glo, 72 h; at 10 µM; stronger effect = higher value. In general terms: In ATP-based viability assays light output follows the ATP content of the culture.
For `CCC1CCCCN1c1nc(-c2ccncc2)nc2ccccc12` (stereo not given), the differential viability (reversal) is -40.4%.

Regarding `Cc1nc(NC(=O)c2ccccc2)sc1-c1csc(NCc2ccco2)n1`, the differential viability (reversal) is -42.5%.

For the compound `COc1ccc(OCCN2C(=O)NC(C)(c3ccc(C)cc3)C2=O)cc1` (stereo not given), the differential viability (reversal) was -3.77%.

Take `Cc1cc(S(=O)(=O)N2CCN(c3ncccn3)CC2)ccc1-n1cnnn1`: the differential viability (reversal) is 3.36%.

Take `O=C(NCC(=O)N(c1cccnc1)C(C(=O)NC1CCCCC1)c1cccnc1)c1ccco1` (stereo not given): the differential viability (reversal) is 9.06%.

With `CCOC(=O)Nc1nnc(-c2ccccc2OC)s1`, the differential viability (reversal) was 0.53%.

As to `CCc1nnc(SCc2cn3c(C)cc(C)nc3n2)n1N`, the differential viability (reversal) was 15.7%.

As to `CCOc1cc(/C=N/n2cnnc2)cc(Br)c1O`, the differential viability (reversal) is -8.45%.

Regarding `COc1ccc(Nc2nc(Nc3ccc(OC)cc3)nc(-n3[nH]c(=O)c(C)c3C)n2)cc1`, the differential viability (reversal) was 1.18%.

Turning to `CC(O)c1cc2c(cc1NC(=O)c1cnn3c1NC(c1ccco1)CC3C(F)(F)F)OCO2` (stereo not given), the differential viability (reversal) was 0.405%.

On to `CC(C)n1nc(C(=O)Nc2nc3ccc(S(C)(=O)=O)cc3s2)c2ccccc2c1=O`, for which the differential viability (reversal) is -4.21%.

As to `CC(CC(=O)NCc1ccccc1)C1CCCO1` (stereo not given), the differential viability (reversal) is 2.22%.

With `CCCCn1cnc2c(c1=O)c1nc3ccccc3nc1n2Cc1ccc2c(c1)OCO2`, the differential viability (reversal) is -5.45%.

For `COc1ccc(-n2nnnc2SCC(=O)c2ccc(O)c(O)c2)cc1`, the differential viability (reversal) was -41.9%.

For `CCN(CC)CCn1c(OC)cc(=O)[nH]c1=O`, the differential viability (reversal) was 0.635%.

For `O=C(c1ccco1)N1CCN(c2nc(C(F)(F)F)nc3c2nnn3Cc2ccccc2)CC1`, the differential viability (reversal) is -2.53%.

Regarding `O=C(O)c1ccc(NC(=O)c2cccs2)cc1`, the differential viability (reversal) was 12.8%.

As to `NS(=O)(=O)c1cc2c(cc1C(F)(F)F)NCNS2(=O)=O`, the differential viability (reversal) was 8.31%.

For `Cc1ccc(CCNC(=O)C2CCC(=O)N2C2CCCC2)cc1` (stereo not given), the differential viability (reversal) was 13%.

For the compound `COc1cccc(NS(=O)(=O)c2ccc3[nH]cc(C(=O)NC4CC4)c(=O)c3c2)c1`, the differential viability (reversal) is -15.6%.

Take `CCn1cc(C(=O)O)c(=O)c2ccc(C)nc21`: the differential viability (reversal) was 0.53%.

Consider `Cc1nc2ccc(S(=O)(=O)NCC(=O)N3CCc4ccccc4C3)cc2s1`, for which the differential viability (reversal) is 6.91%.

Take `c1coc(CN2CN=C(Nc3nc4ccccc4s3)NC2)c1`: the differential viability (reversal) is -0.14%.

In the case of `COc1cc(NS(=O)(=O)c2ccc(N)cc2)nc(OC)n1`, the differential viability (reversal) was 11.7%.

Regarding `Cc1ccc2nc3c(cc(C(=O)NCC4CCCO4)n3C)c(=O)n2c1` (stereo not given), the differential viability (reversal) is 7.85%.

For `COc1ccc2c(c1)c(CC(=O)OCC(=O)O)c(C)n2C(=O)c1ccc(Cl)cc1`, the differential viability (reversal) was 5.33%.

In the case of `CCCn1cnc2c(cnn2-c2ccc(F)cc2)c1=O`, the differential viability (reversal) was 1.56%.

On to `CCN(CCO)C(=O)CC(c1ccccc1)c1cc(Br)ccc1O` (stereo not given), for which the differential viability (reversal) was -3.22%.

Take `COc1cc2c(cc1OC)C(/C(C#N)=N\O)=NC(C)(C)C2`: the differential viability (reversal) is 8.75%.

Turning to `O=C(O)COc1cccc(NC(=O)C2CCCO2)c1` (stereo not given), the differential viability (reversal) is -10.7%.

`CN1CCN(C(=O)c2ccc3c(=O)n(CCc4ccccc4)c(=S)[nH]c3c2)CC1`: the differential viability (reversal) was 25.3%.

Turning to `CN(CCNC(=O)c1ccc(N2CCCC2=O)cc1)CCc1ccccc1`, the differential viability (reversal) was 8.74%.

With `COc1cccc(OCC(=O)Nc2ccccc2C(N)=O)c1`, the differential viability (reversal) was 13.1%.

With `CN1CC=C2C(C#N)=C(N)C(C#N)(C#N)C(c3cccc(Cl)c3Cl)C2C1` (stereo not given), the differential viability (reversal) was 1.02%.

As for `Cn1c(C(=O)OC(C(=O)NC2CCCC2)c2cccnc2)cc2sccc21` (stereo not given), the differential viability (reversal) was -3.48%.

Consider `Cc1ccc(NC(=O)COC(=O)c2ccn(C)n2)cc1`, for which the differential viability (reversal) was 7.78%.

As for `FC(F)(F)c1ccc(Sc2nnc(-c3cccs3)n2CC2CCCO2)nc1` (stereo not given), the differential viability (reversal) is 6.06%.

On to `COc1ccc(-n2c(SCC(=O)N3CCCCC3C)nnc2-c2cccnc2)cc1` (stereo not given), for which the differential viability (reversal) was 10.5%.

As to `CCOC(=O)c1ccc(N(CC(=O)NC2CCCC2)C(=O)CNC(=O)c2ccco2)cc1`, the differential viability (reversal) was 1.51%.

In the case of `COC(=O)c1ccccc1NC(=O)C1CCN(S(=O)(=O)c2cc(C)ccc2OC)CC1`, the differential viability (reversal) is -13.2%.

(Values after PubChem BioAssay.)
